# In all, about 2,100 compounds went through this assay and about 210 (10%) were called active. Not shown: some 53% with an inconclusive outcome. The list shows a part of the results. Unmarked numbers belong to inactive results. The call rests on the fitted dose curve; in most records, active means well fitted inhibition curve with a large enough effect; inconclusive means small, poorly fitted or top-dose-only effect, or effect the other way; inactive means no such curve, though single readings can be large or run the other way.
# Experiment: IN Cell qHTS Assay for Inhibitors of the mTORC1 Signaling Pathway in MEF (Tsc2-/-, p53-/-) Cells: Sytravon; further: nearly all actives have a fitted effect of over 60% in size
# Settings: phospho-rpS6 immunofluorescence, 24 h; series mostly up to 38.3 µM; activity, negative = inhibition: at the top concentration
# From the text: NIH Molecular Libraries Probe Production Centers Network [MLPCN] NIH Chemical Genomics Center [NCGC] MLPCN Grant: NS059428-01 Assay Submitter (PI): Blenis, John; Hoffman, Greg; Harvard University NCGC Assay Overview: Thee mammalian target of rapamycin (mTOR) is an intracellular serine/threonine kinase Aberrant regulation of mTOR signaling plays a causative role in a number of human diseases, including cancer, benign tumors such as lymphangioleiomyomatosis (LAM) and Tuberous Sclerosis Complex (TSC), and metabolic diseases such as diabetes and obesity. This project aims to identify inhibitors of ribosomal protein S6 (rpS6) phosphorylation. The phosphorylation of rpS6 is a key event downstream of mTOR activation. The assay uses a phospho-specific antibody of phospho-rpS6 to detect inhibitors of mTOR activation. Mutations in the Tsc1 and Tsc2 genes are the underlying genetic lesions responsible for TSC, causing constitutive activation of the mTORC1 pathway and leading to profound effects on cell metabolism. Aberrant metabolism in cancer has recently received significant attention as a target to develop therapeutic agents in the treatment of cancer1. As Tsc2-/- cells have lost the ability to respond to energy and growth factor deprivation, these cells are unable to properly down regulate cellular biosynthetic processes in response to metabolic stress, and are thus extremely sensitive to glucose deprivation-induced death.2 A central goal of this project is to explore the unique cell survival and metabolic properties of cells with Tsc1 or Tsc2 by screening for compounds that selectively target the Tsc2-/- MEFs by screening both Tsc2-/- and WT MEF cell lines. We hope to better understand these aspects of TSC physiology in order to exploit them for therapeutic benefit.
# NCGC IN Cell Assay Protocol: For quantitative high throughput analysis of mTORC1 signaling, we developed a cell-based assay for immuno-fluorescence based detection of rpS6 phosphorylation on the Acumen Explorer that will be used a platform for the primary small molecule screen. Mouse embryonic fibroblasts (MEFs) are cultured in 1536-well plates using DMEM + 10% FBS. Twenty-four hrs after plating, test compounds (solubilized in DMSO) are delivered and incubated with the cells for 24 hrs at 37 degree Celsius. Following the incubation, media with compound is aspirated and the cells are fixed in 4% paraformaldehyde (PFA) containing PBS + 0.2% TX-100. Next, PFA is aspirated, cells are washed two times with PBS plus 0.2% TX-100 and the cells are blocked for 1 hr at room temperature (blocking buffer: LiCOR Blocking Buffer plus 0.2% TX-100). This is followed by aspiration and staining with Alexa-488 conjugated-phospho-rpS6 Ser235/236 antibody for 2 hours at room temperature (Cell Signaling Technology # 4803, 1:50 dilution in blocking buffer). Cells are washed two times with PBS plus 0.2% TX-100, and stained with 10 uM propidium iodide (PI) for 20-25 minutes for cell number measurement (1:500 dilution of Hoescht staining is also added for IN Cell imaging). Active wells which are selected (based on Acumen results) are imaged on the IN Cell 1000 (GE Healthcare) using the D360/40X and HQ480/40X excitation filters for the Hoechst and Alexa-488 cytoplasmic stains, respectively. The fluorescence emission filters used were HQ460/40M and HQ535/50M for the Hoechst and Alexa-488 cytoplasmic stains, respectively. The normalized phospho-S6 staining is calculated as the ratio of […] for the single concentration rapamycin control (7.5 nM) and DMSO columns. […] Inhibition of the pathway is defined based on the normalized phospho-S6 intensity in rapamycin treated cells. Each treatment is reported as the % positive cells in the well, where thresholds are defined by selecting wells with the highest and lowest signal and differentiating between the % non-active and % active populations. […]
# Potency means the concentration at half of the fitted maximal effect.
Compound,"activity, negative = inhibition [%]",Potency
Cc1cccc(OCC(=O)N(Cc2ccc(C(C)(C)C)cc2)Cc2ccco2)c1,-18.6,–
CCOC(=O)C1CCCN(C(=O)Cn2c(=O)cc(C)c3c(C)nn(C)c32)C1 (configuration not stated),-0.372,–
COc1ccc(-c2nc(S(=O)(=O)c3ccc(C)cc3)c(N3CCCCC3)o2)cc1,–,13.1 µM (active)
CCc1cccc(NC(=O)Cn2c(=O)n(CCC(=O)NCc3ccccc3Cl)c(=O)c3sccc32)c1,-100,–
O=C(Nc1ccc(Cl)cc1)c1cc(S(=O)(=O)N2CCCc3ccccc32)ccc1F,6.25,–
CCN(CC)CCCNc1cc(-c2ccccc2)nc(C)n1,-25.1,–
CCS(=O)(=O)c1ncc(Cl)c(C(=O)N(Cc2ccccc2)c2ccc(OC)cc2)n1,–,3.29 µM (active)
CCOC(=O)c1ccccc1Nc1cc(C)nc2nc(-c3ccco3)nn12,-9.33,–
CCCCN1C(=O)C(O)(c2c(C)[nH]c3ccccc23)c2cc(Br)ccc21 (configuration not stated),-16.3,–
COc1ccc(CNC(=O)C2CCN(S(=O)(=O)c3ccc(C)cc3)CC2)cc1,-9.16,–
Cc1oc2ccc(O)c(CN3CCCCCC3)c2c1C(=O)Nc1cccc(Cl)c1C,-13.9,–
COc1ccc(-n2ncc3c(NCCCOC(C)C)ncnc32)cc1,-3.87,–
Cc1cc(Cl)ccc1NC(=O)CN1C(=O)C(=O)c2ccccc21,–,2.07 µM (active)
Cc1ccc(NC(=O)c2cc(S(=O)(=O)N3CCCCCC3)ccc2F)cc1F,6.25,–
Cc1ccc(CN2C(=O)C(O)(CC(=O)c3ccc(C)cc3)c3ccccc32)cc1 (configuration not stated),–,16.5 µM (active)
COc1ccccc1C(=O)Nc1cccc(OCc2cc(=O)n3ccccc3n2)c1,-16.7,–
CCOC(=O)c1cc(-c2ccccc2)n(-c2cccc(C(=O)N(C)c3ccc(C)cc3)c2)c1C,0,–
Cc1nn(CCCC(=O)NCCc2ccc(Cl)cc2)c(=O)c2c1sc1ccccc12,–,11.7 µM (active)
Cc1ccc(Cn2c(=O)n(CCCCC(=O)NCc3ccccc3Cl)c(=O)c3ccccc32)cc1,-34.5,–
Cc1ccc(NC(=O)C2CCCN(S(=O)(=O)c3ccc4c(c3)CCCC(=O)N4)C2)cc1Cl (configuration not stated),1.08,–
COC(=O)c1c(-c2ccc(Cl)cc2)noc1N1CCN(c2cc(C)ccc2C)CC1,8.33,–
Cc1cc(C)c2c(CC(=O)N(Cc3ccc(N(C)C)cc3)Cc3ccco3)coc2c1,–,6.56 µM (active)
CCC1=Nc2cc(C(=O)NCC(C)c3ccccc3)ccc2Sc2ccc(C)cc21 (configuration not stated),3.53,–
Cc1ccccc1NC(=O)CCn1cnc2onc(-c3ccc(F)cc3)c2c1=O,-0.638,–
CCOc1ccc(CN2C(=O)c3ccccc3Sc3ccc(C(=O)O)cc32)cc1,6.25,–

Compound,"activity, negative = inhibition [%]",Potency
COc1ccc(N(Cc2ccccc2)C(=O)c2nc(S(C)(=O)=O)ncc2Cl)cc1,–,2.33 µM (active)
CC(C)S(=O)(=O)c1oc(-c2ccc(F)cc2)nc1S(=O)(=O)c1ccc(F)cc1,–,0.826 µM (active)
Cc1noc2ncnc(N3CCN(c4ccccc4F)CC3)c12,-0.0728,–
Cc1ccc(NC(=O)c2cc(S(=O)(=O)NC3CCCCC3)ccc2F)cc1Cl,6.25,–
COc1cc(NS(=O)(=O)c2cc(Br)cc3c2N(C(=O)C2CC2)CC3)cc(OC)c1,0,–
Cc1ccc(-c2nc3ccc(Cl)cn3c2Nc2ccccc2C)s1,6.27,–
Brc1ccc(CNCCCSc2nnnn2-c2ccccc2)cc1,-15.4,–
CCOc1cc(C2C(C(=O)OC)=C(C)NC3=C2C(=O)c2ccccc23)cc(Br)c1OCC (configuration not stated),24.9,–
CCN1CCOC(=O)C1CC(=O)Nc1ccc(Br)cc1 (configuration not stated),14.1,–
CC(C)CCNC(=O)c1cccc(Nc2nc3ccccc3n3nnnc23)c1,–,4.14 µM (active)
CCOc1ccc(N2C(=O)c3[nH]nc(-c4ccc(OC)cc4)c3C2c2cccs2)cc1 (configuration not stated),-0.625,–
COc1ccc(/C=C/C(=O)Nc2ccc3nc4c(c(Nc5ccccc5OC)c3c2)CCCC4)cc1,–,2.07 µM (active)
CC(=O)N1c2ccc(S(=O)(=O)NCC3CCC(C(=O)Nc4cccc(F)c4)CC3)cc2CC1C (configuration not stated),-6.44,–
CCS(=O)(=O)c1ncc(Cl)c(C(=O)N(Cc2ccccc2)Cc2ccco2)n1,–,3.69 µM (active)
Cc1ccc(-n2c(SCC(=O)Nc3cccc(Cl)c3)nc3n[nH]c(C)c3c2=N)cc1,0,–
Cc1ccc(/C=C(\C#N)C(=O)Nc2ccc(Br)cc2)o1,-12.4,–
COc1ccc(-c2ccc3c(N)c(C(=O)Nc4cccc(C)c4)sc3n2)cc1,–,13.1 µM (active)
Cc1ccc(-n2cnc3cc(C(=O)NCCC4=CCCCC4)ccc32)cc1Cl,6.25,–
O=C(NCc1ccccc1)c1nc(S(=O)(=O)Cc2ccccc2)ncc1Cl,–,18.5 µM (active)
CCCCN1C(=O)C(O)(c2c[nH]c3ccccc23)c2cc(Br)ccc21 (configuration not stated),-6.22,–
Cc1ccc(NC(=O)N2CC3CCCN3c3ccccc32)cc1Cl (configuration not stated),1.3,–
O=C(Nc1cc(Cl)ccc1Cl)c1cc(S(=O)(=O)NCCc2ccccc2)ccc1F,6.25,–
CCc1ccc(NC(=O)C2CCC(CNS(=O)(=O)c3ccc4c(c3)CC(C)N4C(C)=O)CC2)cc1 (configuration not stated),0.227,–
COc1ccc(Nc2cc(C(=O)NCCCN3CCN(c4ccc(OC)cc4)CC3)c3ccccc3n2)cc1,0,–
Cc1cccc(N2CCN(C(=O)Cn3nc(Cc4cccnc4)c4ccccc4c3=O)CC2)c1C,-14.4,–

Compound,"activity, negative = inhibition [%]",Potency
CCN(CCCNC(=O)c1cc2c(=O)[nH]c3ccccc3c2s1)c1ccccc1,-22.3,–
Cc1ccc(Nc2cc(C)nc3nc(Cc4ccc(Cl)cc4)nn23)cc1,-9.74,–
Cc1cccc(-n2ncc3c(Nc4c(C)cc(C)cc4C)ncnc32)c1,–,3.69 µM (active)
Cc1cccc(Cc2c(C)nc3nc(SCC(=O)NCc4ccc(F)cc4)nn3c2C)c1,-21.1,–
CCOC(=O)CN1C(=O)C(O)(CC(=O)c2cc(OC)ccc2OC)c2ccccc21 (configuration not stated),46,–
CC(C)Oc1cccc(C2CC(=O)Nc3cc4c(cc32)OCO4)c1 (configuration not stated),-57.2,–
CN1CCN(C2(CNC(=O)COc3ccc(C(C)(C)C)cc3)CCCCC2)CC1,–,14.7 µM (active)
CCCC1=Nc2cc(C(=O)NCCOC)ccc2Sc2ccccc21,-6.5,–
Cc1ccc(C(=O)Nc2c(C(=O)NCc3ccc(Cl)cc3)sc3nc(C)cc(C)c23)cc1,–,11.7 µM (active)
CCN1C(C(=O)c2ccccc2)=C(OC(=O)COc2ccc(OC)cc2)c2ccccc2S1(=O)=O,-0.826,–
CCc1ccccc1-n1c(SCC(=O)Nc2ccc(C)cc2)nc2n[nH]c(C)c2c1=N,0,–
Cc1ccc(OCC(=O)NCC2(N3CCN(C)CC3)CCCCC2)cc1C,-20.2,–
COc1ccccc1CNS(=O)(=O)c1cc(C(=O)Nc2cccc(C(F)(F)F)c2)ccc1F,6.25,–
Cc1ccc(-n2c(=O)c3ccc(C(=O)NCc4ccco4)cc3n(Cc3ccc(Cl)cc3)c2=O)cc1,–,16.5 µM (active)
COc1ccccc1N1CCN(S(=O)(=O)c2ccc(-n3cnnn3)cc2)CC1,-7.47,–
Cc1cc(-c2ccc(S(=O)(=O)Nc3cc(Cl)ccc3C)s2)on1,-20,–
CC(C)C(=O)OC1=CN(Cc2ccccc2)S(=O)(=O)c2ccccc21,1.95,–
COc1ccc(-c2nc(SCC(=O)Nc3ccc4c(c3)OCCO4)c(-c3ccc(F)cc3)[nH]2)cc1,-6.12,–
COc1ccc(NC2=C(c3ccc(C(F)(F)F)cc3)C(=O)c3ccccc32)cc1,16.1,–
Cc1ccc(-n2c(SCc3ccccc3C)nc3[nH]ncc3c2=O)cc1C,0,–
Cc1ccc(C)c(N2CCN(C(=O)C3CCN(c4nc5ccc(C)cc5[nH]4)CC3)CC2)c1,0.961,–
COc1ccc(NC(=O)c2ccc3c(c2)c(C)c(C)n3Cc2ccc(F)cc2)cc1,–,10.4 µM (active)
CCOc1ccc(-c2nonc2NC(=O)c2oc3ccc(CC)cc3c2C)cc1,0.616,–
CCCNC(=O)c1ccc2c(c1)N=C(CCC)c1ccccc1S2,-25.5,–
CCOC(=O)c1c(NC(=O)c2ccc(S(=O)(=O)N3CCC(C)CC3)cc2)sc2c1CCN(C)C2,-15,–

Compound,"activity, negative = inhibition [%]",Potency
COc1ccc(NC(=O)CCS(=O)(=O)c2nc(-c3cccs3)cc(C(F)(F)F)n2)cc1,-14.4,–
CCCCOc1ccc(CN2C(=O)C(=O)c3cc(Br)cc(C)c32)cc1OC,–,5.85 µM (active)
O=C(Nc1cc(Cl)cc(Cl)c1)c1cc(S(=O)(=O)NC2CCCC2)ccc1F,6.25,–
CC(=O)N1CCc2cc(CNS(=O)(=O)c3cccs3)ccc21,21.8,–
COc1ccc(C2C(C(=O)Nc3ccccc3)=C(C)Nc3nc(-c4ccc(Cl)cc4)nn32)cc1 (configuration not stated),–,13.1 µM (active)
Cc1ccccc1CN1C(=O)C(O)(CC(=O)c2ccccc2)c2cc(Cl)ccc21 (configuration not stated),-20.8,–
COc1ccc(N2CCN(C(=O)CSCc3ccc(C)cc3)CC2)cc1,6.25,–
COc1ccc(-c2ccc(CCC(=O)O)n2-c2ccccc2O)cc1,-5,–
Cc1ccc(OCC(=O)Nc2ccc3nc(Nc4cccc(Cl)c4)cc(C)c3c2)cc1,–,14.7 µM (active)
Cc1cc(C)c(NC(=O)c2sc3nc(C)cc(C)c3c2NC(=O)c2ccccc2)c(C)c1,4.6,–
Cc1cc(=O)n2nc(N3CCC(C(=O)NCc4ccc(Cl)cc4)CC3)sc2n1,-2.82,–
O=C(Cn1cc(S(=O)(=O)Cc2cccc(Cl)c2)c2ccccc21)Nc1ccccc1C(F)(F)F,-19.7,–
O=C(CSc1nccn1-c1ccc(Cl)cc1)Nc1ccc(Cl)c(Cl)c1,-14.3,–
Cc1c(C(=O)N2CCC(C)CC2)c(S(=O)(=O)N(Cc2ccccc2)C(C)(C)C)c(C)n1C,0,–
COc1ccccc1Nc1c2c(nc3ccc(NC(=O)c4cccc(OC)c4OC)cc13)CCCC2,–,5.85 µM (active)
CCOC(=O)c1c(C)[nH]c(CCC(=O)NCCCN2CCN(c3cc(Cl)ccc3C)CC2)c1C,–,14.7 µM (active)
COc1ccccc1Nc1c2c(nc3ccc(NC(=O)c4ccc(OC)c(OC)c4)cc13)CCCC2,–,1.65 µM (active)
COc1cc(NC(=O)Cn2ccc3ccccc3c2=O)cc(OC)c1OC,-20.1,–
CCOc1ccc(S(=O)(=O)Nc2cc(Cl)ccc2OC)c2cccnc12,-6.32,–
Cc1ccccc1OCCn1c(=N)n(C(C)C)c2ccccc21,–,9.27 µM (active)
COc1ccc(Cn2ccc3nc(C)c(C(=O)N4CCN(c5ccc(OC)cc5)CC4)cc3c2=O)cc1,-1.62,–
Cc1ccc(CN2CCC(CNC(=O)Nc3ccc(Cl)cc3)C2)cc1 (configuration not stated),-64.5,–
